Laboratory results taken from PubChem BioAssay AID1159580 (chemical genetic matrix, 2015).
Several values for one entry are separate records, joined by “and”; a condition that tells them apart may be missing. Equal values may be shown once. Screen size: about 5,500 compounds; about 2,000 (36%) were called active. Not shown: some 18% with an inconclusive outcome. Rule as the data show it: active = normalized growth mostly below about 0.91 (no sharp cut-off); inconclusive = no clear call, values can overlap the other calls; inactive = mostly above about 0.92. The list shows a part of the results.

Experiment: chemical genetic growth profiling, strain panel (AID 1159580);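 also: tested at 20 µM; growth read once vehicle control cultures reached saturation at 30 °C; 1 = growth at the plate median or of vehicle wells; lower values mean less growth of the strain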
Conditions: S. cerevisiae deletion strains, growth OD

Measured: normalized growth

COP(=S)(OC)Oc1ccc([N+](=O)[O-])cc1
inactive: locus YAL013W, strain DEP1, active compounds read low 1.03 | locus YAL021C, strain ccr4, active compounds read low 1.01 | locus YAL026C, strain drs2, active compounds read low 0.995 | locus YAL030W, strain snc1, active compounds read low 1 | locus YBL061C, strain skt5, active compounds read low 1 | locus YBR009C, strain hhf1, active compounds read low 0.995 | locus YBR021W, strain FUR4, active compounds read low 1.01 | locus YBR023C, strain chs3, active compounds read low 0.994 | locus YBR171W, strain sec66, active compounds read low 0.994 | locus YBR229C, strain ROT2, active compounds read low 0.96 | locus YBR231C, strain swc5, active compounds read low 0.988 | locus YBR279W, strain paf1, active compounds read low 1 | locus YCL011C, strain gbp2, active compounds read low 0.992 | locus YCL016C, strain dcc1, active compounds read low 0.99 | locus YCL029C, strain bik1, active compounds read low 0.975 | locus YCL061C, strain MRC1, active compounds read low 0.991 | locus YCL069W, strain vba3, active compounds read low 0.996 | locus YCR088W, strain abp1, active compounds read low 0.99 | locus YDL005C, strain med2, active compounds read low 0.991 | locus YDL035C, strain GPR1, active compounds read low 0.988 | locus YDL040C, strain nat1, active compounds read low 0.993 | locus YDL074C, strain BRE1, active compounds read low 0.949 | locus YDL101C, strain DUN1, active compounds read low 0.973 | locus YDL134C, strain PPH21, active compounds read low 0.988 | locus YDL185W, strain tfp1, active compounds read low 0.958 | locus YDL192W, strain arf1, active compounds read low 0.972 | locus YDR001C, strain nth1, active compounds read low 1 | locus YDR069C, strain doa4, active compounds read low 0.956 | locus YDR101C, strain arx1, active compounds read low 0.984 | locus YDR137W, strain rgp1, active compounds read low 0.885 | locus YDR150W, strain NUM1, active compounds read low 0.975 | locus YDR159W, strain sac3, active compounds read low 0.981 | locus YDR162C, strain NBP2, active compounds read low 0.978 | locus YDR195W, strain ref2 1 | locus YDR297W, strain sur2, active compounds read low 0.996 | locus YDR318W, strain mcm21, active compounds read low 0.98 | locus YDR334W, strain swr1, active compounds read low 0.998 | locus YDR335W, strain msn5, active compounds read low 1.01 | locus YDR388W, active compounds read low 0.983 | locus YDR392W, strain spt3, active compounds read low 0.922 | locus YDR502C, strain sam2, active compounds read low 0.971 | locus YEL003W, strain gim4, active compounds read low 0.996 | locus YEL037C, strain rad23, active compounds read low 0.999 | locus YEL061C, strain CIN8 (second series), active compounds read low 1 | locus YEL061C, strain CIN8, active compounds read low 0.976 | locus YER015W, strain faa2, active compounds read low 0.996 | locus YER016W, strain bim1, active compounds read low 0.997 | locus YER110C, active compounds read low 0.963 | locus YER111C, strain swi4, active compounds read low 1 | locus YER155C, strain BEM2 (second series), active compounds read low 0.94 | locus YER155C, strain BEM2, active compounds read low 1.01 | locus YER167W, strain BCK2, active compounds read low 0.979 | locus YFR010W, strain ubp6, active compounds read low 0.999 | locus YGL078C, strain dbp3, active compounds read low 0.985 | locus YGL086W, strain mad1, active compounds read low 0.994 | locus YGL167C, strain pmr1, active compounds read low 0.992 | locus YGL173C, strain kem1, active compounds read low 0.99 | locus YGL227W, strain vid30, active compounds read low 0.993 | locus YGL240W, strain doc1, active compounds read low 0.987 | locus YGL248W, strain PDE1, active compounds read low 0.966 | locus YGL253W, strain hxk2, active compounds read low 0.999 | locus YGR078C, strain PAC10, active compounds read low 0.989 | locus YGR135W, strain pre9, active compounds read low 0.976 | locus YGR229C, strain SMI1, active compounds read low 0.99 | locus YGR252W, strain gcn5, active compounds read low 0.968 | locus YHR013C, strain ard1, active compounds read low 1.02 | locus YHR027C, strain rpn1, active compounds read low 0.987 | locus YHR030C, strain SLT2, active compounds read low 0.998 and 0.993 | locus YHR079C, strain IRE1 (second series), active compounds read low 0.984 | locus YHR079C, strain IRE1, active compounds read low 0.988 | locus YHR094C, strain hxt1, active compounds read low 0.987 | locus YHR129C, strain ARP1, active compounds read low 0.978 | locus YHR142W, strain chs7, active compounds read low 0.965 | locus YHR200W, strain rpn10, active compounds read low 0.987 | locus YIL066C, strain RNR3, active compounds read low 0.967 | locus YIL073C, strain SPO22, active compounds read low 0.993 | locus YIL125W, strain kgd1, active compounds read low 0.971 | locus YIR030C, strain dcg1, active compounds read low 0.98 | locus YJL092W, strain hpr5, active compounds read low 0.996 | locus YJL095W, strain BCK1 (second series), active compounds read low 0.993 | locus YJL095W, strain BCK1, active compounds read low 0.974 and 1.01 | locus YJL115W, strain asf1, active compounds read low 0.986 | locus YJL129C, strain trk1, active compounds read low 0.988 | locus YJL134W, strain LCB3, active compounds read low 0.984 | locus YJL154C, strain vps35, active compounds read low 1 | locus YJL164C, strain tpk1, active compounds read low 0.99 | locus YJL166W, strain qcr8, active compounds read low 0.983 | locus YJL168C, strain set2, active compounds read low 0.982 | locus YJL187C, strain SWE1 (second series), active compounds read low 0.983 | locus YJL187C, strain SWE1, active compounds read low 1.02 | locus YJR043C, strain POL32, active compounds read low 0.983 | locus YJR066W, strain TOR1, active compounds read low 0.953
